Measured values: PubChem BioAssay (Tox21)
Records with an inconclusive call do not appear. A call without a number means that no potency is given here. Calls of active or inactive are those of the source. Calls follow the shape of the dose curve; as a rule, active = well fitted inhibition curve with a large enough effect in the repeat runs; inconclusive = weak or mixed curves; inactive = no such curve, though single readings can be large or run the other way.

biological target: Cytochrome P450 1A2 (Homo sapiens) (UniProt P05177); assay: Cytochrome P450 Family 1 Subfamily A Member 2 (CYP1A2) small molecule antagonists: luciferase reporter qHTS assay (AID 1671199); conditions: P450-Glo CYP1A2 enzyme, luciferin luminescence, 1 h; series mostly up to 115 µM; also: nearly all actives have a fitted effect of over 50% in size
Sequence (P05177 whole entry, looked up): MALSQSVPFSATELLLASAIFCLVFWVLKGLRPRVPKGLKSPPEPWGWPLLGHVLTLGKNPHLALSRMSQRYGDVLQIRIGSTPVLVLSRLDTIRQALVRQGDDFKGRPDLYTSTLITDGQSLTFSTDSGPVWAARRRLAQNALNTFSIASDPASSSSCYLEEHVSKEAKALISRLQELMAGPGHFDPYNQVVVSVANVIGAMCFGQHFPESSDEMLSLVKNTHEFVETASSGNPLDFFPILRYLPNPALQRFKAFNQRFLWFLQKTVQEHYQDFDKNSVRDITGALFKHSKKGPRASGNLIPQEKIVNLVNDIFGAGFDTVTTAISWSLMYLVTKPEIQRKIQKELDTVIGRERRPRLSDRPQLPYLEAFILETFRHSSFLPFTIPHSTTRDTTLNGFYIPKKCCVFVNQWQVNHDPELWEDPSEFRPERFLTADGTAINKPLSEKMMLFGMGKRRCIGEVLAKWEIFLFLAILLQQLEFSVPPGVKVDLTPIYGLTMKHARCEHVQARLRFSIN
Source text: National Center for Advancing Translational Sciences [NCATS]
U.S. Environmental Protection Agency [EPA]
National Institutes of Environmental Health Sciences [NIEHS]
National Toxicology Program [NTP]
U.S. Food and Drug Administration [FDA]
Cytochrome P450 (CYP) enzymes are membrane-bound hemeproteins that play a key role in metabolism of drugs and xenobiotics. Evaluation of the effect of chemicals on CYP isozymes is useful to minimize the adverse drug reactions and toxicities in drug development process. Tox21 chemicals were tested for their effect on CYP enzyme activities by using P450-Glo (TM) screening systems (Promega Corporation, Madison, WI). These systems provide a luminescent method containing proluciferin substrates and are converted to luciferin products by CYP isozymes. The luciferin products formed are detected with a luciferin detection reagent, and the amount of light produced is proportional to CYP activity. P450-Glo (TM) CYP1A2 screening system (Catalog. No. V9770) was used to detect the compounds that interfere in CYP1A2 activity. The positive control compound used for CYP1A2 assay is furafylline (Sigma-Aldrich, St. Louis, MO).
Tox21 Assay Protocol Summary:
Two ul of enzyme-substrate mix was dispensed into medium binding white/solid 1536-well plates (Greiner Bio-One North America Inc., Monroe, NC) using a BioRaptr Flying Reagent Dispenser (FRD, Beckman Coulter, Brea, CA). Compounds dissolved in DMSO and positive control (furafyllline) were transferred to the assay plates at 23 nl using a Pintool station (Wako, San Diego, CA). The assay plates were incubated at room temperature for 10 min. Then 2 ul of NADPH regeneration solution was added to each well of the assay plates using an FRD and incubated at room temperature for 1 h. The reaction was stopped by adding 4 ul of detection reagent using an FRD and after 20 min incubation at room temperature the luminescence signal was measured using a ViewLux plate reader (Perkin Elmer, Shelton, CT). Data were expressed as relative luminescence units.
Potency is read from the fitted curve at half-maximal effect.

SMILES | Potency | activity change, negative = inhibition
CCOC(=O)OCC/C(SC(=O)OCC)=C(\C)N(C=O)Cc1cnc(C)nc1N | inactive | –
CC(C)(CO)[C@@H](O)C(=O)NCCCO | inactive | –
O=S(=O)(O)SSS(=O)(=O)O | 44.8 µM (active) | –
Cc1ccccc1C(=O)N1CC/C(=N\OS(=O)(=O)O)c2ccc(Cl)cc21 | inactive | –
O=S1(=O)CCCC1 | 40.2 µM (active) | –
CC(C)(c1ccc(Oc2ccc3c(c2)C(=O)OC3=O)cc1)c1ccc(Oc2ccc3c(c2)C(=O)OC3=O)cc1 | 70.6 µM (active) | –
CC(C)C(=O)Nc1cccc(C(F)(F)F)c1 | 7.76 µM (active) | –
COCCOCCOCCOC | inactive | –
CCCCCCCCC(=O)OCC | inactive | –
CCCCCCCCCCC | inactive | –
Nc1cc(Cl)cc(S(=O)(=O)O)c1O | inactive | –
CC1CCC(C(C)(C)S)C(=O)C1 (stereo not given) | inactive | –
CC(=O)OC(C)c1ccccc1 (stereo not given) | inactive | –
CCC1Nc2cc(Cl)c(S(N)(=O)=O)cc2S(=O)(=O)N1 (stereo not given) | inactive | –
O=C1CC[C@H](C(=O)N2CCCCC2)N1 | inactive | –
CC(C)CCCC(C)CC=O (stereo not given) | inactive | –
CCCCCCCCCCCCCCCCCCN(C)C | inactive | –
Nc1ccnc(=O)[nH]1 | inactive | –
CNC(=O)NC | inactive | –
NS(=O)(=O)c1cc2c(cc1Cl)NC(C(Cl)Cl)NS2(=O)=O (stereo not given) | inactive | –

SMILES | Potency | activity change, negative = inhibition
CCCCCCCCCCCCCC(=O)OC | inactive | –
O=C(Oc1ccccc1C(=O)O)c1ccccc1O | inactive | –
O=C(O)c1ccccc1C(=O)Nc1ccc(S(=O)(=O)Nc2nccs2)cc1 | inactive | –
CCC(C)N (stereo not given) | inactive | –
Cc1ccccc1OCC1CO1 (stereo not given) | inactive | –
C=CCOc1cc(Cl)ccc1C(=O)NCCN(CC)CC | 2.57 µM (active) | –
Cc1nc(C)nc(N2C[C@@H](C)N(c3ccnc([C@@H](C)O)n3)[C@@H](C)C2)n1 | inactive | –
CC(C)CCCCCCOC(=O)C1CCCCC1C(=O)OCCCCCCC(C)C (stereo not given) | inactive | –
CCCO | inactive | –
CCCCC(CC)C(=O)OC(C)C (stereo not given) | inactive | –
CC(=O)Nc1ccc(C)cc1 | 39.6 µM (active) | –
Nc1ccc(S(=O)(=O)Nc2ccccn2)cc1 | inactive | –
Cc1cccc(Nc2ccncc2S(=O)(=O)NC(=O)NC(C)C)c1 | inactive | –
CCNC(=O)NCCCOc1cccc(CN2CCCCC2)c1 | inactive | –
Nc1cc(C(=O)O)ccc1Cl | inactive | –
O=P(O)(O)OCC(O)CO (stereo not given) | inactive | –
CCCCC(CC)CNC(=O)CC(C)OC(=O)CCC(=O)O (stereo not given) | inactive | –
COCC(=O)Nc1c(I)c(C(=O)NCC(O)CO)c(I)c(C(=O)N(C)CC(O)CO)c1I (stereo not given) | inactive | –
Nc1c(NC/C=C\COc2cc(CN3CCCCC3)ccn2)c(=O)c1=O | – | 11.8% [at 23.6 µM] (inactive)
COC(/C=C(\C)CCC=C(C)C)OC | inactive | –
